Bioassay records from PubChem.
Sampled rows, rich in hits. Any-hit rate of the full collection: about 1.4%.
MenB inh: inhibitors of Mycobacterium tuberculosis MenB enzyme. MenB enzyme assay, absorbance read-out. inhibition, % (no concentration beside the values). 0.43% of 100,000 active. AID 540299; in the data active = inhibition above about 21%, passing the limit was not always enough
Target sequence (P9WNP5 whole entry, looked up): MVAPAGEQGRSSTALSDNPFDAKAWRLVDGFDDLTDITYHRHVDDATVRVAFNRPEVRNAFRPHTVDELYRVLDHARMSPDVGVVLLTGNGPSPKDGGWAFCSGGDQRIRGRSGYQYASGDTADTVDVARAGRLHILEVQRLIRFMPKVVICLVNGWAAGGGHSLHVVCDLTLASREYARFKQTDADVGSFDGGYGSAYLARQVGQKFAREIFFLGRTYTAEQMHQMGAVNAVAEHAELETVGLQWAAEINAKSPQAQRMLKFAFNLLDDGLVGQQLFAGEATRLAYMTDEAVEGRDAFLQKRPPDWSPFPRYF
AID504770: E. coli YBA685 growth inhibition, screen for V. cholerae RctB inhibitors. z-score (concentration not given with the values). E. coli YBA685 rctB-dependent plasmid, OD600 growth, 3 h; active compounds read low. 0.27% of 130,000 active. AID 504770; in the data active = z-score below about -2, passing the limit was not always enough
MbtI inh: blocks the Mycobacterium tuberculosis siderophore enzyme MbtI. inhibition, % (no concentration beside the values). AID 493033. purified MbtI enzyme, fluorescence intensity read-out. 0.89% of 100,000 active. P9WFX0; in the data active = inhibition mostly above about 56%, no sharp cut-off; inactive = mostly below about 77%
PV pol inh: inhibitors of poliovirus RNA polymerase binding and polymerization. poliovirus polymerase elongation, fluorescence polarization; active compounds read low. % elongation, % (compound at 16.7 µg/mL). 0.66% of 150,000 active. AID 588519; in the data active = % elongation below about 90%
Starred values were filed as active, the others as inactive; . = no result shown.

SMILES	MenB inh	AID504770	MbtI inh	PV pol inh
CC(C)C(C)(C#N)NC(=O)CSc1nc(-c2ccccc2)c(-c2ccccc2)o1 (configuration not stated)	-14	1.3	117	102
CSc1ccc(S(=O)(=O)N(C)C)cc1	-10	-0.45	-13	101
CC(=O)O/N=C(/N)c1cnn2c(C(F)(F)F)cc(C(F)(F)F)nc12	-13	0.8	5	102
c1cc(CNc2ccc(N3CCCC3)cc2)ccn1	-20	0.5	100*	99
O=C(Cc1c(F)cccc1Cl)NCCCn1ccnc1	40*	0.95	-1	102
CCN(CCO)C1CC(=O)N(c2ccccc2C)C1=O (configuration not stated)	5	-0.75	100*	99
Cc1c2cnn(-c3ccccc3)c(=O)c2c(C)n1CCCC(=O)Nc1cccc(F)c1	.	.	.	82*
CCOC(=O)c1c(NC(=O)c2ccc(S(=O)(=O)N3CCC(C)CC3)cc2)sc2c1CCN(C)C2	.	.	.	90*
CCN(C(=O)Nc1cccc(Cl)c1)c1ccccc1	-13	-0.3	-7	100
Cc1cc(Br)ccc1NC(=O)c1sc2nc3n(c(=O)c2c1C)CCCC3	.	.	.	110
Clc1cc2c(cc1Cl)Nc1cc(Cl)c(Cl)cc1N2	14	-0.15	95*	100
O=C1NC(=O)C(=Cc2ccc(N3CCCC3)o2)C(=O)N1	-142	-0.55	17	126
CCCc1cc(=O)oc2cc(O)cc(O)c12	.	-0.85	.	.
O=C(CC(NCCN1CCOCC1)C(=O)O)Nc1ccc2ccccc2c1 (configuration not stated)	-6	0.85	15	102
COc1ccc(CC(=O)Nc2sc3c(c2C(=O)Nc2ccc(C)cc2)CCCCC3)cc1	.	.	.	89*
Cc1ccc2[nH]c3c(=O)n(CCCN(C)C4CCCCC4)cnc3c2c1	.	-0.85	.	.
O=C(Nc1cccc(F)c1)[C@H](Cc1ccccc1)N1Cc2ccccc2C1=O	-20	-0.55	-9	100
CC(=O)Nc1cccc(SSc2cccc(NC(C)=O)c2)c1	10	-0.1	97*	99
C[n+]1cccc2ccc(O)cc21	-187	-0.35	21	61
O=C1CC(CSc2ccc(Cl)cc2)=NN1c1nc2ccccc2s1	-50	0.4	-6	103
CCc1cc2c(=O)c3c(cn4ccccc34)oc2cc1OC(C)=O	-22	0.7	.	110
CCN1CCN(CCCNC(=O)c2cc3c(=O)n(C)c4ccccc4c3s2)CC1	.	.	.	74*
c1ccc(-c2nn3c(-c4ccccc4)nnc3s2)cc1	-3	0.5	19	101
Cc1ccc2nc(N=C(N)N)nc(C)c2c1	8	0.65	26	101
CCCn1c2ccc(F)cc2c2nc3n(c(=O)c21)CCS3	16	-0.25	90	101
SMILES	MenB inh	AID504770	MbtI inh	PV pol inh
CCOC(=O)c1sc(N(C)C(C)=O)nc1C	39*	0.8	19	99
O=C(CN1CCN(Cc2ccccc2)C1=O)NCCc1ccccc1	-2	-0.2	-9	103
N#CCc1ccc(OC(F)F)cc1	-14	0.15	0	31*
C=CCn1c(=S)[nH]c2cc(C(=O)O)ccc2c1=O	0	-0.3	14	104
CNc1nnc(Sc2nnc(NC)s2)s1	-16	-1	90*	91
CC1(C)CC(NC(=O)CCc2ccccc2)CC(C)(C)N1	39*	0.7	4	101
Cc1ccccc1NC(=S)N/N=C/c1ccc(O)cc1O	-59	1.9	21	81*
COC(=O)c1ccccc1N1C(=O)C=CC1=O	.	-2.5*	.	.
S=c1[nH]nc(-c2ccncc2)n1C1CC1	9	1.4	60*	.
COc1cc2ccc(=O)oc2c(OC(C)=O)c1OC(C)=O	-2	-0.35	.	107
C=CCN1C(=O)/C(=C\c2ccc(O)c(Br)c2)C(=O)NC1=S	-48	-0.25	14	100
Cn1c(C(=O)NC2CC2)cc2sccc21	.	-0.7	.	.
CCOC(=O)C(Nc1cccc(F)c1)c1ccccc1 (configuration not stated)	.	0.1	-7	.
COc1ccc(OC)c(C(=O)CSC#N)c1	-5	1.9	-45	103
NC(=O)C1CCN(CC(O)Cc2ccc3c(c2)OCO3)CC1 (configuration not stated)	.	-0.65	.	.
COc1ccc(N2CCN(CCCNC(=O)c3cccc(Nc4nc5ccccc5n5nnnc45)c3)CC2)cc1	-22	0.05	9	102
Cc1ccsc1C(N)=S	-20	-0.8	6	103
O=c1cc(CNC2CCCCC2)c2ccccc2[nH]1	30*	0.4	72	99
CC1CN(C)CC(C)C1(O)c1ccccc1 (configuration not stated)	-2	0.3	.	109
Cc1noc(C)c1CSc1ccccc1C(=O)NC(C)c1ccc2c(c1)OCCO2 (configuration not stated)	-29	-0.2	89*	100
O=C(Nc1nc(CSc2nc3ccccc3s2)cs1)C1CC1	-65	-0.65	53	83*
CC1=C(/C=C/C(C)=C/C=C/C(C)=C/C(=O)Nc2ccc(O)cc2)C(C)(C)CCC1	8	.	-18	101
COc1ccc(/C=N/OCC(=O)N2CCOCC2)cc1	-22	-0.65	-9	101
CCN(CC)S(=O)(=O)c1ccc(Sc2nc(C)cs2)nc1	-2	0.5	-5	100
COC(=O)C1=C(C)NC(C)=C(C(=O)OC)C1c1ccccc1	.	1.1	.	.
SMILES	MenB inh	AID504770	MbtI inh	PV pol inh
Cc1ccc(NC(=O)CSc2nc3n[nH]c(C)c3c(=N)n2-c2cccc(C)c2)cc1	.	.	.	104
O=C(Oc1ccc(Br)cc1F)C1CC(=O)N(c2ccc3c(c2)OCCO3)C1 (configuration not stated)	-33	-0.9	2	87*
O=C(CCn1c(=O)sc2ccccc21)n1c(=O)sc2ccccc21	-20	1.8	.	75*
Cc1cc2c(NC(=O)COCC(=O)O)cccc2nn1	8	0.1	2	65*
Fc1c(F)c(Oc2ccccc2)c(F)c(F)c1Oc1ccccc1	27*	1.1	-4	102
NC(=O)C1CCN(c2nc(-c3cccc(Cl)c3)c3c(n2)-c2ccccc2OC3)CC1	-12	0	70	103
O=C(C[n+]1cccc(C(=O)Nc2ccccc2)c1)c1ccc(N2C(=O)c3ccccc3C2=O)cc1	-89	-2.8	57*	102
CCSc1nsc(NC(=O)Nc2cccc(F)c2)n1	15	-2.8*	20	102
O=C1NC(=O)C(C(c2ccccc2)c2ccccc2)C(=O)N1	32*	1.1	1	99
O=c1c(Cc2cc(Cl)cc(Cl)c2O)c(O)nc2n1CCCS2	10	0.75	8	103
CC(C)(C)C(=O)NC1CCN(S(C)(=O)=O)CC1	31*	-0.35	-3	102
